Records with an inconclusive call do not appear. A number with no mark means an inactive call. Activity calls are given as the source filed them. Calls come from the whole dose curve; as a rule, active = well fitted inhibition curve with a large enough effect; inconclusive = small, poorly fitted or top-dose-only effect; inactive = no such curve, though single readings can be large or run the other way.
% is set by controls: 0 for no effect and ±100 for the full control effect; potency is the fitted concentration of half-maximal effect.

The test system of this assay is Zika virus NS2B-NS3 protease (linked construct). The assay can be described thus: Primary screen NINDS Rhodamine qHTS for Zika virus inhibitors (AID 1347160). Note: nearly all actives have a fitted effect of over 55% in size. The settings on record: purified NS2B-NS3 protease, Rhodamine110 substrate fluorescence; series mostly up to 57.1 µM; activity change, negative = inhibition: at the top concentration. The method in brief:
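Percent inhibition, normalized to uninhibited and enzyme-free controls, is fitted to a 4-parameter Hill equation. Fluorescence change comes from a 15-min cleavage of 1.5 microM bis-peptide Rhodamine110 substrate by 25 nM linked NS2B-NS3 at room temperature.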
(In general: In qHTS, concentration-response curves come from the screen itself.)
As to `CC(=O)Oc1cc2c(s1)CCN([C@H](C(=O)C1CC1)c1ccccc1F)C2`, the “activity change, negative = inhibition” value was 15.8%.

For the compound `C=C1[C@@H]2CC[C@@]3(C)[C@H](c4ccoc4)OC(=O)C[C@]13O[C@H]1CC(=O)C(C)(C)[C@H](CC(=O)OC)[C@]12C`, the “activity change, negative = inhibition” value was 31.8% [at 33.1 µM].

Regarding `C/C=C(\C)C(=O)O[C@H]1[C@@H](O[C@]2(COC(=O)CC(C)C)O[C@H](COC(=O)C(C)C)[C@@H](OC(C)=O)[C@@H]2O)O[C@H](COC(C)=O)[C@@H](O)[C@@H]1O`, the “activity change, negative = inhibition” value was -18.2% [at 15.1 µM].

Take `C#C[C@]1(O)CC[C@H]2[C@@H]3CCC4=C/C(=N/O)CC[C@@H]4[C@H]3CC[C@@]21CC`: the “outcome” value was “inactive; activator”.

With `CC1CC(O)C2(C)C(C(=O)O)=CCCC2C1(C)CCc1ccoc1` (stereo not given), the “activity change, negative = inhibition” value was -17.6% [at 33.1 µM].

Turning to `CCOC(=O)[C@H](CCc1ccccc1)N[C@@H](C)C(=O)N1C2CCCCC2C[C@H]1C(=O)O` (stereo not given in full), the “activity change, negative = inhibition” value was 34%.

With `CC(=O)OC[C@]1(O)[C@H]2[C@H](OC(=O)CC(C)C)OC=C(CO[C@@H]3O[C@H](CO)[C@@H](O)[C@H](O)[C@H]3O)[C@H]2C[C@@H]1O`, the “activity change, negative = inhibition” value was -18.6% [at 33.1 µM].

For the compound `CC(=O)O[C@H]1CC[C@@]2(CI)C(=CC[C@@H]3[C@@H]2CC[C@]2(C)[C@@H]([C@H](C)CCCC(C)C)CC[C@@H]32)C1`, the activity change, negative = inhibition is 7.05% [at 10.7 µM].

As to `C=C1[C@@H]2[C@H]3OC(=O)C(=C)[C@@H]3CC[C@@](C)(O)[C@@H]2C[C@@H]1O[C@@H]1O[C@H](CO)[C@@H](O)[C@H](O)[C@H]1O`, the “activity change, negative = inhibition” value was 14.6% [at 33.1 µM].

For `CC1(C)C(O)CCC2(C)C1C(O)C=C1COC(=O)C12O` (stereo not given), the “activity change, negative = inhibition” value was 20.2%.

`O=C(/C=C/c1ccc(O)cc1)OCC1=C[C@@H](O)[C@@H]2C=CO[C@@H](O[C@@H]3O[C@H](CO)[C@@H](O)[C@H](O)[C@H]3O)[C@H]12`: the “activity change, negative = inhibition” value is -21.2% [at 33.1 µM].

Take `CC1(C)CC2C(C1)C1(C)CCC13OC3(CO)C2O` (stereo not given): the “activity change, negative = inhibition” value is -9.38%.

On to `O=C(O)C[C@@H](NC(=O)c1cc(-c2ccc(-c3ccncc3)cc2)cs1)c1ccccc1`, for which the Potency was 20 µM (active).

Turning to `CC1(C)CC[C@]2(C(=O)O)CC[C@]3(C)C(=CCC4[C@@]5(C)CCC(O[C@@H]6OC[C@H](O)[C@H](O)[C@H]6O[C@@H]6O[C@H](CO)[C@@H](O)[C@H](O)[C@H]6O)[C@@](C)(CO)C5CC[C@]43C)[C@@H]2C1` (stereo not given in full), the “outcome” value is “inactive [at 15.1 µM]”.

Consider `COc1cc(/C=C/C(=O)OC2CC(C)=C(C(=O)O)/C2=C/CO[C@@H]2O[C@H](CO)[C@@H](O)[C@H](O)[C@H]2O)ccc1O` (stereo not given in full), for which the “activity change, negative = inhibition” value is -26% [at 33.1 µM].

Consider `CC(C)c1ccc(CC(=O)N2CCC[C@@H](c3cccc(OC(C)(C)C(=O)O)c3)C2)cc1`, for which the “activity change, negative = inhibition” value is -24.2%.

With `CC(=O)c1cnc2ccc(-c3cc(Cl)c(O)c(Cl)c3)nc2c1NC1CCC(CN(C)C)CC1` (stereo not given), the outcome was “inactive; activator [at 10.7 µM]”.

Turning to `COc1ccc(C[C@H](N)C(=O)N[C@H]2[C@@H](O)[C@H](n3cnc4c(N(C)C)ncnc43)O[C@@H]2CO)cc1`, the call was inactive.

`CC1CCC2C(C)(C)C(O)CCC2(C)C12Cc1c(O)cc3c(c1O2)CN=C3N` (stereo not given): the “activity change, negative = inhibition” value was -10.7% [at 33.1 µM].

`CCOc1nc2cccc(C(=O)O)c2n1Cc1ccc(-c2ccccc2-c2noc(=O)[nH]2)cc1`: the compound was called inactive.

(Values after PubChem BioAssay (NCATS).)
